# A number with no mark means an inactive call. Inconclusive results are not listed. Entries that show only a call come without a potency. Activity calls are given as the source filed them. Unless noted, calls follow the shape of the full dose curve.
# Assays:
# [1] = Nuclear factor erythroid 2-related factor 2/antioxidant responsive element (Nrf2/ARE) small molecule agonists: qHTS cell viability counter screen in human keratinocytes (AID 1919968; active = well fitted curve in the direction sought with a large enough effect in the repeat runs; an effect the other way counts as inactive or inconclusive; also: nearly all actives have a fitted effect of over 55% in size)
# Method in brief: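 Seed 1,500 KeratinoSens cells per well, then incubate 5 h at 37 C/5% CO2. Add compounds in DMSO and incubate 23 h. Add CellTiter-Fluor, wait 1 h and read fluorescence.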
# [2] = Nuclear factor erythroid 2-related factor 2/antioxidant responsive element (Nrf2/ARE) small molecule agonists: luciferase reporter gene qHTS assay in human keratinocytes (AID 1919969); also: nearly all actives have a fitted effect of over 35% in size; also: potency is read from the fitted curve at half-maximal effect
# [3] = target: Gonadotropin-releasing hormone receptor (Homo sapiens) (UniProt P30968); test: Human gonadotropin-releasing hormone receptor (GnRHR) small molecule agonists, calcium flux assay in GnRHR-HEK293 cells (AID 1920063); also: nearly all actives have a fitted effect of over 35% in size
# Gonadotropin-releasing hormone receptor (Homo sapiens), sequence (P30968 whole entry, looked up): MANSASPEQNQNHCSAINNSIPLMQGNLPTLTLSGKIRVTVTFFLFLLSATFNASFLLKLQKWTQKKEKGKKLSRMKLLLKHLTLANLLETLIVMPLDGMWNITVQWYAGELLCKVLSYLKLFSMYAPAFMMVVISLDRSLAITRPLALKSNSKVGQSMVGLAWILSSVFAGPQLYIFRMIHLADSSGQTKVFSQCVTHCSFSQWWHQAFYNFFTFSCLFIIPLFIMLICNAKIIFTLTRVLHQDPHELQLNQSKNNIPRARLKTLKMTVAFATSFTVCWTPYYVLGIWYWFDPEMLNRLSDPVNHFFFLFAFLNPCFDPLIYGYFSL
# Method in brief: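 Cells: HEK293 stably expressing human GnRHR. Steps: overnight (18 h) culture, 1 h calcium dye loading at 37 C, compound addition, kinetic fluorescence read at 480/540 nm. Each compound tested at 15 concentrations in triplicate.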
# [4] = target: KiSS-1 receptor (Homo sapiens) (UniProt Q969F8); test: Human kisspeptin (KISS1R) small molecule agonists, calcium flux assay in KISS1R-HEK293 cells (AID 1920064; active = well fitted curve in the direction sought with a large enough effect in the repeat runs; an effect the other way counts as inactive or inconclusive)
# KiSS-1 receptor (Homo sapiens), sequence (Q969F8 whole entry, looked up): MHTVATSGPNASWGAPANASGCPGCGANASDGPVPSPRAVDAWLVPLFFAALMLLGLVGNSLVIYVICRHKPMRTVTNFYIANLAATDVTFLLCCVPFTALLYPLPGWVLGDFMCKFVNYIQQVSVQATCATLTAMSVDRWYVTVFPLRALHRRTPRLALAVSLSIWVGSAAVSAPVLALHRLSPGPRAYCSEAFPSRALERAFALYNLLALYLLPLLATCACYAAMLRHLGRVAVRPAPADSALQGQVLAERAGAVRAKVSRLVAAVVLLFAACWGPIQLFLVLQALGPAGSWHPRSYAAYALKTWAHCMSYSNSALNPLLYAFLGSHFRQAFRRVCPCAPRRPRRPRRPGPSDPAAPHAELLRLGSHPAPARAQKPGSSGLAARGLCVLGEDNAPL
# Method in brief: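 Cells plated and incubated 18 h; dye added, 1 h at 37 C; compounds in DMSO pinned in; signal read at 480/540 nm every second for 3 min. Each compound tested at 15 concentrations in triplicate.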
# [5] = G protein-coupled receptor (GPCR) small molecule agonists, calcium flux assay: HEK293 wild type cell line counter screen (AID 1920065)
# Method in brief: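 Counter-screen of the Tox21 10K library for non-specific calcium release: dye-loaded cells received compounds in DMSO and were monitored by kinetic fluorescence (480/540 nm, 3 min). Fifteen concentrations, run in triplicate.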
# [6] = p53 small molecule agonists, cell-based qHTS assay with human liver microsomes (AID 1963577)
# Method in brief: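 p53RE-bla reporter cells were pre-incubated 5 h at 37 C, then treated with compounds plus human liver microsomes (0.5 mg/mL final) and NADPH (0.5 mg/mL final) for 16 h at 37 C. Beta-lactamase activity was read by LiveBLAzer fluorescence after 2 h at room temperature.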
# [7] = p53 small molecule agonists, cell-based qHTS assay with rat liver microsomes (AID 1963578)
# Method in brief: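 p53RE-bla cells were exposed to compounds together with rat liver microsomes (0.5 mg/mL final) and NADPH (0.5 mg/mL final) for 16 h at 37 C, then read by LiveBLAzer beta-lactamase fluorescence after 2 h at room temperature.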
# [8] = p53 small molecule agonists, cell-based qHTS assay with human liver microsomes: qHTS cell viability counter screen (AID 1963579); also: nearly all actives have a fitted effect of over 45% in size
# Method in brief: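 p53RE-bla cells (4,000/well) were pre-incubated 5 h at 37 C, then given compounds in DMSO plus human liver microsomes (0.5 mg/mL final) and NADPH (0.5 mg/mL final) for 16 h at 37 C. Viability was read by CellTiter-Glo luminescence.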
# [9] = p53 small molecule agonists, cell-based qHTS assay with rat liver microsomes: qHTS cell viability counter screen (AID 1963580); also: nearly all actives have a fitted effect of over 45% in size
# Method in brief: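 Viability is assessed in parallel with the p53 reporter read: HCT-116 p53RE-bla cells receive compounds plus rat microsomes and NADPH (0.5 mg/mL final apiece), incubate 16 h at 37 C, and then CellTiter-Glo luminescence is recorded.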
# [10] = p53 small molecule agonists, cell-based qHTS assay: qHTS cell viability counter screen (AID 1963581); also: nearly all actives have a fitted effect of over 45% in size; also: potency is read from the fitted curve at half-maximal effect
# Method in brief: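 Cells: HCT-116 with p53 response element-driven beta-lactamase. Treatment: 16 h, 37 C, compounds in DMSO. Read: CellTiter-Glo luminescence after 30 min RT.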
# [11] = p53 small molecule agonists, cell-based qHTS assay (AID 1963582; active = well fitted activation curve with a large enough effect in the signal ratio in the repeat runs, not every such curve was filed as active; the % refers to the signal ratio)
# Method in brief: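 Quantitative HTS in p53RE-bla cells: after a 5 h settling period, compounds delivered in DMSO were left on cells for 16 h at 37 C, and reporter induction was measured as fluorescence following 2 h substrate loading.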
# [12] = target: 5-hydroxytryptamine receptor 2A (Homo sapiens) (UniProt P28223); test: 5-hydroxytryptamine receptor 2A (HTR2A) small molecule antagonists, cell-based qHTS assay (AID 1963586); also: nearly all actives have a fitted effect of over 45% in size
# 5-hydroxytryptamine receptor 2A (Homo sapiens), sequence (P28223 whole entry, looked up): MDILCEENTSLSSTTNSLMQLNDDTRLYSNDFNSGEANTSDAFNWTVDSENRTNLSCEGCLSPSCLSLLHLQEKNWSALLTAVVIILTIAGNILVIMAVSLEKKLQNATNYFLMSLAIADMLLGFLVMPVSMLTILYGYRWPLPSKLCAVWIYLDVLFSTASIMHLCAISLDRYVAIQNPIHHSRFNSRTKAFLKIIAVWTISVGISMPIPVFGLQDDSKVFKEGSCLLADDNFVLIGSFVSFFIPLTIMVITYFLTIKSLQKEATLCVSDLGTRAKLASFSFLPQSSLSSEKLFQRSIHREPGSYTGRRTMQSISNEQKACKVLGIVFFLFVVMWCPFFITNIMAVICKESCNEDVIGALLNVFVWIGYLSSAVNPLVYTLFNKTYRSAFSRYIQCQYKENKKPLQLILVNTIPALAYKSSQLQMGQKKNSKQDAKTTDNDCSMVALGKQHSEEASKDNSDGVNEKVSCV
# Method in brief: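 Antagonist-mode intracellular calcium assay: DOI (4 nM) added after 5 min compound pre-incubation at room temperature to dye-loaded HTR2A-CHO cells. Fluorescence followed for 3 min, sampled every second.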
# [13] = target: 5-hydroxytryptamine receptor 2A (Homo sapiens) (UniProt P28223); test: 5-hydroxytryptamine receptor 2A (HTR2A) small molecule agonists, cell-based qHTS assay (AID 1963587); also: nearly all actives have a fitted effect of over 30% in size
# Method in brief: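 CHO cells stably expressing human HTR2A, plated 18 h, loaded with calcium dye 1 h at 37 C. Agonist mode: compounds added and intracellular calcium fluorescence recorded kinetically for 2 min at 1 sec intervals.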
# [14] = target: Muscarinic acetylcholine receptor M1 (Homo sapiens) (UniProt P11229); test: Cholinergic receptor muscarinic 1 (CHRM1) small molecule antagonists, cell-based qHTS assay (AID 1963588); also: nearly all actives have a fitted effect of over 40% in size
# Muscarinic acetylcholine receptor M1 (Homo sapiens), sequence (P11229 whole entry, looked up): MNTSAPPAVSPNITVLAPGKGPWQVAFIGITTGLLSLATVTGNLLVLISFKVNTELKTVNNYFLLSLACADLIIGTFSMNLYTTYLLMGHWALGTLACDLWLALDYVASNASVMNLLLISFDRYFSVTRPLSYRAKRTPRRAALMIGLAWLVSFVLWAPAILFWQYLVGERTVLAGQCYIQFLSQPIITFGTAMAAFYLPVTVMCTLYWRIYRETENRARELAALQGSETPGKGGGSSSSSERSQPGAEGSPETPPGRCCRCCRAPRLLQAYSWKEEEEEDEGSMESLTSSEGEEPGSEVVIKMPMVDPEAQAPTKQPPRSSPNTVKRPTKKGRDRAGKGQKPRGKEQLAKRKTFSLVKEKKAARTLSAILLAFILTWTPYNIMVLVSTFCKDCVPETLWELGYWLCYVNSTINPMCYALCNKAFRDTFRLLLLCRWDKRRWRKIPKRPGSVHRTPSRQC
# Method in brief: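 CHRM1-CHO calcium-flux assay, antagonist mode. Cells were seeded 18 h, dye-loaded 1 h at 37 C and given compound for 5 min at RT, then acetylcholine was added at 50nM. FDSS fluorescence was read 3 min; 15 concentrations, three runs.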
# [15] = target: Muscarinic acetylcholine receptor M1 (Homo sapiens) (UniProt P11229); test: Cholinergic receptor muscarinic 1 (CHRM1) small molecule agonists, cell-based qHTS assay (AID 1963589); also: nearly all actives have a fitted effect of over 35% in size
# Method in brief: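 Agonist-mode qHTS in CHO cells stably carrying human muscarinic M1. Intracellular calcium is tracked by fluorescence every second after compound transfer; each compound runs at 15 concentrations in three independent runs.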
# [16] = cAMP Responsive Elements (CRE) small molecule agonists, cell-based qHTS assay (AID 1963590)
# Method in brief: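 Agonist mode qHTS in CRE-bla HEK 293T cells: compounds dosed from DMSO for 3 h at 37 C/5% CO2, followed by LiveBLAzer B/G FRET substrate for 2 h at room temperature.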
# [17] = cAMP Responsive Elements (CRE) small molecule antagonists, cell-based qHTS assay (AID 1963591; active = well fitted inhibition curve with a large enough effect in the signal ratio in the repeat runs, not every such curve was filed as active; the % refers to the signal ratio)
# Method in brief: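 Antagonist mode: test compounds are co-incubated with the adenylyl cyclase activator NKH477 (0.25 uM final) on CRE-bla HEK293T cells for 3 h at 37 °C, followed by LiveBLAzer substrate loading.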
# [18] = target: Beta-2 adrenergic receptor (Homo sapiens) (UniProt P07550); test: Adrenergic beta2 receptor (ADRB2) small molecule antagonists, cell-based qHTS assay (AID 1963592); also: series mostly up to about 92 µM; nearly all actives have a fitted effect of over 50% in size
# Beta-2 adrenergic receptor (Homo sapiens), sequence (P07550 whole entry, looked up): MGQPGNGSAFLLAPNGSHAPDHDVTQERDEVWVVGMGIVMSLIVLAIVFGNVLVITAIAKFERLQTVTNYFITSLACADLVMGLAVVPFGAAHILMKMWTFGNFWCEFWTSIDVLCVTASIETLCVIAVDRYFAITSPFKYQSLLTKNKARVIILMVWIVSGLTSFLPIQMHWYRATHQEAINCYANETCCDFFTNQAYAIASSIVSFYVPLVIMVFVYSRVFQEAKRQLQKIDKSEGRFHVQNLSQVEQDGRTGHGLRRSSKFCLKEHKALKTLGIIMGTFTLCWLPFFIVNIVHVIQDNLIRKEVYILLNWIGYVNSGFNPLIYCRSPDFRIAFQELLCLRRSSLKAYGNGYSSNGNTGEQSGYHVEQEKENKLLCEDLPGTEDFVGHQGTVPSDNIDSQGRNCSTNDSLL
# Method in brief: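 Cells (CHO, stable ADRB2 overexpression) incubated 18-20hr at 37C; compounds added from DMSO; agonist mix (1nM isoproterenol, 100uM IBMX, 25uM Ro-20-1724) added; 0.5hr RT; d2-cAMP and anti-cAMP-cryptate added; 1hr RT; 665/615 nm read.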
# [19] = target: D(2) dopamine receptor (Homo sapiens) (UniProt P14416); test: Dopamine D2 receptor (DRD2) small molecule agonists, cell-based qHTS assay (AID 1963594); also: nearly all actives have a fitted effect of over 35% in size
# D(2) dopamine receptor (Homo sapiens), sequence (P14416 whole entry, looked up): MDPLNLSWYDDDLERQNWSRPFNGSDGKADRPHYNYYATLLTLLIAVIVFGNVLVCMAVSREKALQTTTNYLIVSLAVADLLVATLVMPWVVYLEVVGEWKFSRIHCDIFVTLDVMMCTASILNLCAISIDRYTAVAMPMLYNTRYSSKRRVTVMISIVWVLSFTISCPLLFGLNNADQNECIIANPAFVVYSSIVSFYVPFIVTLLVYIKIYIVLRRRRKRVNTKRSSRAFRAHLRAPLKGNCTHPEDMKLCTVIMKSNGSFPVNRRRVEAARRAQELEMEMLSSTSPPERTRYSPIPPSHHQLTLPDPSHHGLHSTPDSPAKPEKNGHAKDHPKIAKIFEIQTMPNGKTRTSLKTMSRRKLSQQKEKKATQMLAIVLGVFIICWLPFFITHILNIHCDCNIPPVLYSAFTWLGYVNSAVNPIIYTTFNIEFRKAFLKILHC
# Method in brief: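 HEK293 cells stably expressing human DRD2, pre-treated with PDE inhibitor Ro20-1724 (0.1 mM final) and compound 10 min at room temperature, then stimulated with NKH477 (200nM […]) for 30 min. cAMP read by HTRF (665/620 nm).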
# [20] = target: D(2) dopamine receptor (Homo sapiens) (UniProt P14416); test: Dopamine D2 receptor (DRD2) small molecule antagonists, cell-based qHTS assay (AID 1963595; active = well fitted inhibition curve with a large enough effect in the signal ratio in the repeat runs, with a control signal flat; the % refers to the signal ratio)
# Method in brief: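 DRD2-HEK293; 0.1 mM Ro20-1724; cpd 10 min RT; NKH477 200 nM + quinpirole 12 nM, 30 min RT; HTRF cAMP (cAMP-d2/anti-cAMP cryptate), 665/620 nm ratio after 1 h.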
Compound,Potency [1],Potency [2],Potency [3],Potency [4],Potency [5],Potency [6],Potency [7],Potency [8],Potency [9],Potency [10],Potency [11],Potency [12],Potency [13],Potency [14],Potency [15],Potency [16],Potency [17],Potency [18],Potency [19],Potency [20]
COS(=O)(=O)OC,inactive,inactive,inactive,inactive,inactive,inactive,inactive,inactive,inactive,inactive,inactive,inactive,inactive,inactive,inactive,inactive,inactive,inactive,inactive,inactive
O=C(Cc1ccccc1)c1ccccc1,inactive,inactive,inactive,inactive,inactive,inactive,inactive,inactive,inactive,inactive,inactive,inactive,inactive,inactive,inactive,inactive,inactive,inactive,inactive,inactive
CCCCCCCCCCBr,inactive,inactive,inactive,inactive,inactive,inactive,inactive,inactive,inactive,inactive,inactive,inactive,inactive,inactive,inactive,inactive,inactive,inactive,inactive,inactive
CC1=C2[C@H]3OC(=O)[C@@H](C)[C@@H]3CC[C@@]2(C)C=CC1=O,inactive,inactive,inactive,inactive,inactive,inactive,inactive,inactive,inactive,inactive,inactive,inactive,inactive,inactive,inactive,inactive,inactive,inactive,inactive,inactive
CCN(CC)C1CCCCC1,inactive,inactive,inactive,inactive,inactive,inactive,inactive,inactive,inactive,inactive,inactive,inactive,inactive,inactive,inactive,inactive,inactive,inactive,inactive,inactive
c1ccc2c(c1)sc1ccccc12,inactive,inactive,inactive,inactive,inactive,inactive,inactive,inactive,inactive,inactive,inactive,inactive,inactive,inactive,inactive,inactive,inactive,inactive,inactive,inactive
CC(C)CCCCCCOC(=O)c1ccccc1C(=O)OCCCCCCC(C)C,inactive,inactive,inactive,inactive,inactive,inactive,inactive,inactive,inactive,inactive,inactive,inactive,inactive,inactive,inactive,inactive,inactive,inactive,inactive,inactive
C#CCOC(=O)/C=C(C)/C=C/CC(C)CCCC(C)C (stereo unspecified),inactive,inactive,inactive,inactive,inactive,inactive,inactive,inactive,inactive,inactive,inactive,inactive,inactive,inactive,inactive,inactive,inactive,inactive,inactive,inactive
CN(C)c1ccc(N(C)C)cc1,inactive,54.6 µM (active),inactive,inactive,inactive,inactive,inactive,inactive,inactive,0.365 µM (active),inactive,inactive,inactive,inactive,inactive,inactive,–,–,–,–
N#CCBr,inactive,inactive,inactive,inactive,inactive,inactive,inactive,inactive,inactive,inactive,inactive,inactive,inactive,inactive,inactive,inactive,inactive,inactive,inactive,inactive
C=CCN(CC=C)C(=O)C(Cl)Cl,inactive,inactive,inactive,inactive,inactive,inactive,inactive,inactive,inactive,inactive,inactive,inactive,inactive,inactive,inactive,inactive,inactive,inactive,inactive,inactive
N#Cc1cc([N+](=O)[O-])ccc1N,inactive,inactive,inactive,inactive,inactive,inactive,inactive,inactive,inactive,inactive,inactive,inactive,inactive,inactive,inactive,inactive,inactive,inactive,inactive,inactive
Clc1nc(Cl)nc(Nc2ccccc2Cl)n1,inactive,inactive,inactive,inactive,inactive,inactive,inactive,inactive,inactive,inactive,inactive,inactive,inactive,inactive,inactive,inactive,inactive,inactive,inactive,inactive
[CH3][Sn]([Cl])([Cl])[Cl],inactive,inactive,inactive,inactive,inactive,inactive,inactive,inactive,inactive,inactive,inactive,inactive,inactive,inactive,inactive,inactive,inactive,inactive,inactive,inactive
CCCCN=C=O,inactive,inactive,inactive,inactive,inactive,inactive,inactive,inactive,inactive,inactive,inactive,inactive,inactive,inactive,inactive,inactive,inactive,inactive,inactive,inactive

# From PubChem BioAssay (Tox21)
